According to PubChem BioAssay (NCI):
This is part of a sample that, as a whole, favours compounds with a hit. Of some 83,000 tested, about 20% had one in any assay.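 Testing used 96-well plates and a 48-hour single-concentration exposure. Example: -40 means 40% of the starting cells died.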 Unmarked numbers belong to inactive results. Calls of active or inactive are those of the source. The calls were made as follows: active = growth percent below 10; inactive = the rest.

What was measured:
Experiment in all cases: NCI-60 one-dose screen, 48 h (100 = growth as untreated, 0 = no growth, -100 = all killed)
Conditions in all cases: 10 µM unless noted
[1] = test system: DU-145 prostate
[2] = test system: K-562 leukemia
[3] = test system: MALME-3M melanoma
[4] = test system: MDA-MB-231 breast
[5] = test system: SF-268 CNS
[6] = test system: SF-539 CNS
[7] = test system: UACC-257 melanoma
[8] = test system: M14 melanoma
[9] = test system: HCT-15 colon
[10] = test system: HT29 colon
[11] = test system: SNB-75 CNS
[12] = test system: SNB-19 CNS
[13] = test system: PC-3 prostate
[14] = test system: SK-MEL-5 melanoma
[15] = test system: UACC-62 melanoma
[16] = test system: LOX IMVI melanoma
[17] = test system: SK-MEL-28 melanoma
[18] = test system: RXF 393 renal
[19] = test system: SF-295 CNS
[20] = test system: U251 CNS

| Structure (SMILES) | growth [1] | growth [2] | growth [3] | growth [4] | growth [5] | growth [6] | growth [7] | growth [8] | growth [9] | growth [10] | growth [11] | growth [12] | growth [13] | growth [14] | growth [15] | growth [16] | growth [17] | growth [18] | growth [19] | growth [20] |
| --- | --- | --- | --- | --- | --- | --- | --- | --- | --- | --- | --- | --- | --- | --- | --- | --- | --- | --- | --- | --- |
| Cc1ccc(S(=O)(=O)N(CCc2ccc(Cl)cc2)S(=O)(=O)c2ccc(C)cc2)cc1 | 105% | 70% | 93% | 108% | 99.8% | 96.8% | 92.4% | 106% | 94.5% | 86% | 67.7% | 94.6% | 85.9% | 87.6% | 78.1% | 92.4% | 93.9% |  |  |  |
| O=C1C=CC(Nc2ccccc2[N+](=O)[O-])C1Nc1ccccc1[N+](=O)[O-] (centres undefined) | -69.1% (active) | 5.11% (active) | -89.7% (active) |  | 75.8% | -93.6% (active) | 28.7% | -68.9% (active) | -86.6% (active) | -32.3% (active) | 36.9% |  |  | 45% | -68.9% (active) | -97.3% (active) | -92.9% (active) | -96.4% (active) | 67.5% | 72.4% |
| Cc1cccc(NC(=O)c2sc3nc4c(cc3c2N)C(=O)CCC4)c1 | 9.01% (active) | 18.8% |  | 36.6% | 64.8% | -27.7% (active) | 76.3% | 21.8% | 28.9% | 11.7% | 4.87% (active) | 42.1% | 27.1% | 22.8% | 22% | 54.4% | 62.2% | 22.7% | 20.6% |  |
| N#Cc1ccc(NC(=O)Nc2ccc(Cc3ccc(NC(=O)Nc4ccc(C#N)cc4)cc3)cc2)cc1 | 40.5% | 11.5% | 27.5% |  | 44.5% | 50.7% | 26.3% | 37.2% | 25.9% | 52.5% | 83.3% |  | 23.3% | 10.5% | 14.2% | -67.6% (active) | 36.7% | 51.4% | 12.1% | 34.4% |
| CN1Cc2c(cc(CN3CCCCC3)n2C)C(c2ccc(Br)cc2)C1 (centres undefined) | 96.5% | 34.9% | 22.8% |  | 92.6% | 76.1% | 13.4% | 14.1% | 67.7% | 49.6% | 70.3% |  | 82.9% | 61.2% | -16.1% (active) | 68.2% | 54.3% | 74.8% | 81.3% | 86.4% |
| Cc1ccc(Nc2c(C(N)=O)cnc3ccc(-c4csc(N)n4)cc23)cc1 | 103% | 113% |  | 98.8% | 106% | 92% | 101% | 98.6% | 98.7% | 103% | 96.9% | 102% | 97.6% | 96.7% | 102% | 96.2% | 101% | 98.3% | 98.7% |  |
| CCCCN(CC)CCCCCCCCCCN1CCCc2cc(OC)ccc21 | 48.5% | -38.7% (active) | -28.6% (active) |  | 49.7% | 93.1% | 103% | 88.2% | 38.1% | 19.2% | 93.2% |  | 29.9% | 92.1% |  | 15% | 119% | 92.7% | 43.5% | 87.4% |
| C=CCSc1nnc(-c2ccc(C(C)(C)C)cc2)n1-c1cccc(C(F)(F)F)c1 | 54.3% | 20.3% | 66.1% |  |  | 69.5% | 48.5% | 45.3% | 17.7% | 26.3% | 80.5% |  | 16.6% | 37.4% | 42.4% | 47.1% | 67.8% | 18.1% | 29.3% | 32.6% |
| Cc1cc(Nc2nc(N3CCOCC3)nc3ccccc23)n[nH]1 | 75.2% | 56.3% | 66.4% | 84.9% | 63.8% |  | 76% | 45.8% | 38.7% | 68.4% | -15.3% (active) | 93.2% | 59.9% | 79.9% | 45.7% | 63.3% | 72.2% |  | 73.4% |  |
| CCCN(CCC)CN(CCC)CCC | 106% | 95.6% | 97.6% |  | 102% | 102% | 100% | 102% | 102% | 96.5% | 96% |  | 97.5% | 107% |  | 104% |  | 98.2% | 107% | 98.1% |
| COc1ccc2nc(NC(=O)c3cccnc3Nc3cc(OC)c(OC)c(OC)c3)sc2c1 | -56.1% (active) | 15.7% |  | -9.82% (active) | -73.1% (active) | -57.1% (active) | 49.9% | 48.4% | 56.3% | 11.9% | 14.1% | 26.4% |  | 15.5% | 57.2% | 37.1% | 24.1% | -39.2% (active) | 54.2% |  |
| CCN(CC)c1ccc(CNc2cc(C)nc3ccc(OC)cc23)cc1 | 58.7% | -35.6% (active) | -77.5% (active) |  | 72.7% | 76% | 18.7% | 48.8% | 79.1% | 9.05% (active) | 65.8% |  | 28.5% | 39% |  | 24.7% | 96.6% | 77% | 16.5% | 25% |
| Cc1csc2ccc(Cl)cc12 | 110% | 106% | 97.7% | 97% | 108% | 96.8% | 102% | 101% | 95.6% | 102% | 69.7% | 99.2% | 96.8% | 107% | 96.2% | 103% | 104% |  |  |  |
| Cc1cc2c(cc1C)NC1=C(N2)OC(c2c3ccccc3cc3ccccc23)C1=O (centres undefined) | 16.7% | 9.62% (active) | 13.9% |  | 39.3% | -21.9% (active) | 65.5% | 10% | 0.544% (active) | 12.5% | 49.4% |  | 28.2% | -40.6% (active) | 3.19% (active) | -35.4% (active) | 31.5% | 24.2% | -1.93% (active) | -8.89% (active) |
| Cl/C(=N\Nc1ccccc1)c1ccccc1 | 101% | 89.5% | 86.4% | 89.7% | 92.8% | 103% | 75.2% | 106% | 93.4% | 103% | 67.4% | 100% |  | 93.8% | 78.2% | 97% | 101% |  | 87.7% |  |
| COc1cccc(/C=C2/C(=O)N(Cc3ccco3)SC2=S)c1OC | 102% | 51.2% | 98.8% | 100% | 99% | 102% | 89.6% | 105% | 97.2% | 90.1% | 71.8% | 107% | 103% | 97.5% | 93.8% | 33.8% | 101% |  |  |  |
| O=C(Nc1cccc2c1C(=O)c1cccc(Nc3cccc4c3C(=O)c3cccc(NC(=O)c5ccccc5)c3C4=O)c1C2=O)c1ccccc1 | 120% | 116% | 120% |  | 110% | 109% | 103% | 104% | 110% | 124% | 92.8% |  | 87.2% | 112% |  | 98.1% | 118% | 120% | 100% | 109% |
| O=[N+]([O-])c1cccc(C2CC(c3ccccc3)=Nc3ccccc3S2)c1 (centres undefined) | 89.6% | 12.2% | 89.3% | 97.3% | 91.4% | 108% | 99.6% | 102% | 84.7% | 44.1% | 68.2% | 87.2% |  | 94.8% | 88.4% | 22.6% | 96.4% |  |  |  |
